In publication PMC4552634, “A New Set of Chemical Starting Points with Plasmodium falciparum Transmission-Blocking Potential for Antimalarial Drug Discovery” (PLoS ONE, 2015):
Read-outs that look alike come from different tables or passages of the source. Among all 13,000 compounds or so, about 3,200 (25%) showed an effect of 50% or more. Some of the results follow.

System: P. falciparum stage V gametocytes
Design: BacTiter-Glo ATP luminescence viability of purified stage V gametocytes in 384-well plates, per cent inhibition versus DMSO
Conditions: 48 h, 5 µM, inhibitor

| Compound | % Inhibition | % Inhibition (% Inhibition) |
| --- | --- | --- |
| c1ccc(C2CCC(N3CCC(N4CCN(c5ccccc5)CC4)CC3)CC2)cc1 (centres unmarked) [TCMDC-124572] | 20.28% | – |
| Cc1cc(N[C@@H](Cc2ccccc2)C(=O)NCCc2ccccc2)nc(NCCc2cccs2)n1 [TCMDC-134874] | 14.35% | – |
| CC(C)CNCc1cccc(-c2cccc(CN(CCCN3CCN(C)CC3)C(=O)CCC3CCCC3)c2)c1 [TCMDC-140554] | 109.3% | – |
| CCN1CCC(N(Cc2ccc(-c3ccc(C(F)(F)F)cc3)o2)C(=O)Cn2c(CCc3cccc(F)c3F)nc(=O)c3ccccc32)CC1 [TCMDC-141281] | 92.96% | – |
| CCc1cc2c(cc1CC)CC(NC[C@@H](O)c1ccc(O)c3[nH]c(=O)ccc13)C2 [TCMDC-138894] | -46.2% | – |
| Cc1cc(OCC2CCCN(c3ncc(C(=O)NC4CC4)cc3Cl)C2)ccc1F (centres unmarked) [TCMDC-134314] | 18.53% | – |
| NC(N)=Nc1ccc(NC(=O)Nc2ccc(N=C(N)N)cc2)cc1 [TCMDC-137208] | -16.48% | – |
| FC(F)(F)c1ccc2nc(-c3cccc(-c4cccc(CNCCc5ccncc5)c4)c3)[nH]c2c1 [TCMDC-132847] | 78.26% | – |
| COc1ccc2nccc([C@@H](O)CN3CCC(NCc4ccc5c(c4)OCCO5)CC3)c2c1 [TCMDC-141123] | 9.641% | – |
| FC(F)(F)c1ccc2nccc(NN=Cc3cccnc3)c2c1 [TCMDC-142021] | -27.85% | – |
| Cc1cc(-c2ccc3c(c2)CC[C@@H](N[C@@H](C)c2ccccc2)C3)cnc1N [TCMDC-138130] | 26.54% | – |
| COc1cc(C=CC(=O)N2CCN(Cc3cccc(C)c3)CC2)ccc1OCc1c(C)noc1C [TCMDC-125249] | 23.84% | – |
| CC[C@H](C)[C@@H](C(=O)N1CCOCC1)N1CC[C@H](NS(=O)(=O)CC(C)(C)c2ccc(Cl)cc2)C1=O [TCMDC-138910] | -4.326% | – |
| CN(C)CCCNc1ncnc2c1[nH]c1ccc(Cl)cc12 [TCMDC-124579] | 36.17% | – |
| COc1ccc(CCN(Cc2cccs2)C(=O)c2cc3sccc3n2C)cc1OC [TCMDC-123572] | 18.98% | – |
| C#CCCC(=O)Nc1cccc(-c2cccc(-c3nc4c(C)cccc4[nH]3)c2)c1 [TCMDC-136857] | 61.5% | – |
| Fc1ccc(Nc2n[nH]c(CNC3CCN(Cc4ccc(Cl)c(Cl)c4)CC3)n2)cc1 [TCMDC-138655] | -23.76% | – |
| COc1ccc2ncc(F)c(CCN3CC(O)C(CNCc4nc5c(cc4Cl)OCC(=O)N5)C3)c2n1 (centres unmarked) [TCMDC-136031] | – | 24.96% |
| Nc1ccc2nc(C=Cc3ccc(Cl)cc3)[nH]c2c1 [TCMDC-123608] | -19.77% | – |
| Cc1[nH]c(C)c(-c2ccc(OCc3cc(F)cc(F)c3)nc2)c(=O)c1Br [TCMDC-135683] | 58.89% | – |
| N#Cc1ccc(N2C[C@@H](OCc3ccccc3)C[C@H]2C(=O)NCCC(c2ccccc2)c2ccccc2)c2ccccc12 [TCMDC-135421] | 62.52% | – |
| Cc1cc(NC(=O)c2cc(Br)ccc2Cl)n(-c2nc(C)c(C)c(=O)[nH]2)n1 [TCMDC-124938] | 58.54% | – |
| O=C(/C=C/c1ccc(Cl)c(Cl)c1)NCCCCCN1CCC(NC(=O)Nc2ccc(OC(F)F)cc2)CC1 [TCMDC-135722] | -13.06% | – |
| CC(C)NCc1cccc(-c2cccc(NC(=O)c3cccc(C#N)c3)c2)c1 [TCMDC-132662] | 13.1% | – |

| Compound | % Inhibition | % Inhibition (% Inhibition) |
| --- | --- | --- |
| CC(Cc1ccc(NC(=O)[C@H](C)NCCc2cccc(Cl)c2)cc1)NCCc1cccc(Cl)c1 (some centres unmarked) [TCMDC-139830] | 21.29% | – |
| Clc1cccc(-c2nc(Nc3ccnc(-c4ccc(CN5CCOCC5)cc4)c3)c3ccccc3n2)c1 [TCMDC-138870] | -2.785% | – |
| O=C(N[C@H]1CCN(Cc2ccc(OC3CCN(Cc4ccccc4)CC3)c(Br)c2)C1)c1ccc(Cl)c(Cl)c1 [TCMDC-140286] | 18.35% | – |
| CCC(=O)Nc1cc(=O)[nH]c2nc(-c3ccc(Cl)cc3)nn12 [TCMDC-125473] | -75.71% | – |
| O=C(Nc1ccc(N2CCN(c3ncccc3C(F)(F)F)CC2)nc1)c1cccs1 [TCMDC-125784] | 10.79% | – |
| CCOc1ccc2nc(C)cc(NN=Cc3cccnc3)c2c1 [TCMDC-142047] | 3.839% | – |
| CC(C)CCN1CCCN(Cc2ccc(C(=O)NCc3ccc(Cl)cc3)cc2)CC1 [TCMDC-136452] | -12.3% | – |
| c1ccc2sc(Sc3ncnc4sccc34)nc2c1 [TCMDC-125539] | 99.53% | – |
| Cc1ccc(C(=O)Nc2cc(C(F)(F)F)cc(C(F)(F)F)c2)cc1[N+](=O)[O-] [TCMDC-125645] | -10.1% | – |
| NCCCOc1cnc(-c2ccccc2)c2nc(-c3nonc3N)n(CCc3ccccc3)c12 [TCMDC-136216] | 116.7% | – |
| FC(F)(F)COc1c(CNCCCCCCNCc2ccc3ccccc3c2OCC(F)(F)F)ccc2ccccc12 [TCMDC-137833] | 67.85% | – |
| Cc1ccccc1CN1CCCN(Cc2ccc(C(=O)Nc3ccc(C(C)(C)C)cc3)cc2)CC1 [TCMDC-136429] | -4.144% | – |
| CCC(C)c1ccc(NC(=O)c2ccc(S(=O)(=O)Nc3ccc(OC)c(N4CCN(CC5CC5)CC4)c3)cc2)cc1 (centres unmarked) [TCMDC-136299] | -16.95% | – |
| COc1ccc2nccc([C@@H](O)CN3CCC(NCc4cc5c(Cl)cccc5[nH]4)CC3)c2c1 [TCMDC-140695] | 48.39% | – |
| CC(=O)Nc1nc(C(=O)Nc2ccc(-c3cccc(-c4nc5ccc(F)cc5[nH]4)c3)cc2)cs1 [TCMDC-137122] | -21.41% | – |
| Cc1cccc2nc(-c3ccc(-c4ccc(NC(=O)Nc5ccc(F)c(F)c5F)cc4)s3)[nH]c12 [TCMDC-133222] | -13.04% | – |
| Cc1cccc2[nH]c(-c3ccc(-c4ccc(NC(=O)C(=O)c5cccn5C)cc4)cc3)nc12 [TCMDC-136908] | 78.98% | – |
| Cc1[nH]c(C)c(-c2ccc(-c3ccc(OC(F)(F)F)cc3)cc2)c(=O)c1Br [TCMDC-134726] | 85.61% | – |
| CNc1nc(N/N=C/c2cc3c(cc2[N+](=O)[O-])OCO3)nc(Nc2cccc(C(F)(F)F)c2)n1 [TCMDC-124216] | 15.24% | – |
| O=C(NCc1ccc(C(F)(F)F)cc1)c1cccc(-c2nnc(-c3cccc(-c4cncnc4)c3)o2)c1 [TCMDC-134944] | 18.23% | – |
| COc1ccc(CNCc2cccc(-c3ccc(-c4nc5c(C)cccc5[nH]4)cc3)c2)cc1 [TCMDC-132726] | -14.09% | – |
| CS(=O)(=O)Nc1cccc(-c2cnc3[nH]cc(-c4ccc(C(=O)O)c(F)c4)c3c2)c1 [TCMDC-136221] | 80.96% | – |
| Cc1sc2nc(CN3CCCC3)nc(-n3c(NCCO)nc4ccccc43)c2c1C [TCMDC-124811] | 45.04% | – |
| O=[N+]([O-])c1ccc2c(c1)c1ccccc1n2Cc1ccccc1O [TCMDC-124344] | 66.38% | – |

| Compound | % Inhibition | % Inhibition (% Inhibition) |
| --- | --- | --- |
| COc1ccc(CC(=O)Nc2ccc(-c3cccc(-c4nc5c(C)cccc5[nH]4)c3)cc2)cc1O [TCMDC-132145] | -7.504% | – |
| Cn1cc(C2CCN(CCCCCNC(=O)/C=C/c3ccc(Cl)c(Cl)c3)CC2)c2cc(O)ccc21 [TCMDC-139364] | -26.1% | – |
| Oc1c(C(Nc2ccccn2)c2ccco2)cc(Cl)c2cccnc12 (stereo not drawn) [TCMDC-125324] | 60.61% | – |
| Cc1ccc(CNc2ccc3ncc(-c4cccc(C(=O)NCCN(C)C)c4)n3n2)c(C)c1 [TCMDC-136684] | 104.7% | – |
| c1ccc(-c2cc(NCCCCCCCCNc3cc(-c4ccccc4)nc4ccccc34)c3ccccc3n2)cc1 [TCMDC-137983] | 96.95% | – |
| Cc1cccc(CN2CCCN(Cc3ccc(C(=O)Nc4ccc(Cl)cc4)cc3)CC2)c1 [TCMDC-136407] | 32.89% | – |
| OC(CNc1ccnc(Nc2ccc(Cl)cc2)n1)c1cccc(C(F)(F)F)c1 (stereo not drawn) [TCMDC-136587] | 30.58% | – |
| COc1ccc(-c2ccc(NC(=O)c3cccc(Cl)c3)cc2)cc1CN(C)CCN(C)C [TCMDC-133335] | 14.93% | – |
| Oc1ccc(CCNCCCCCNCCCc2ccc(Cl)cc2)cc1O [TCMDC-131279] | 112.4% | – |
| N#Cc1ccc2c(c1)CCN(CCC1CCC(NC(=O)/C=C/c3c[nH]c4c(Br)cccc34)CC1)CC2 (stereo not drawn) [TCMDC-139672] | -4.951% | – |
| O=C(c1ccc([N+](=O)[O-])o1)N1CCN(c2nc3c(Cl)cccc3s2)CC1 [TCMDC-124316] | 86.16% | – |
| Cc1cc2ccc(-c3cccc(CN)c3)cc2nc1N [TCMDC-137624] | 65.41% | – |
| COc1ccc(N2CCN(CCc3ccc(NC(=O)c4ccc([N+](=O)[O-])cc4)cc3)CC2)c(OC)c1 [TCMDC-138185] | -26.83% | – |
| CCCCOC(=O)C1=C(C)NC2=C(C(=O)CC(c3ccc(OC)c(OC)c3)C2)C1c1ccc(O)cc1 (centres unmarked) [TCMDC-125635] | 28.36% | – |
| COc1ccc2nccc(NN=Cc3cccc(C)n3)c2c1 [TCMDC-142034] | -10.1% | – |
| CC(C)(C)c1nn(-c2ccc(Cl)cc2)c2[nH]c(=O)c(CNCc3cccs3)cc12 [TCMDC-123908] | 55.18% | – |
| N#Cc1ccc2c(c1)CN(CCC1CCC(NC(=O)c3cc4cnccc4[nH]3)CC1)CC2 (centres unmarked) [TCMDC-139174] | -27.42% | – |
| CCCCCCN(CCCCCC)CC(O)c1cc(-c2ccc(Cl)cc2)nc2c(C)cc(C)cc12 (stereo not drawn) [TCMDC-125503] | -72.43% | – |
| CCCCc1cc(NCC)nc(Nc2ccc(F)cc2)n1 [TCMDC-134009] | 8.286% | – |
| Cc1cc(Nc2ncc3c(n2)N(C2CCC2)CC3)ccc1N1CCN(C)CC1 [TCMDC-134146] | 20.06% | – |
| O=C(N[C@@H](CC1CCCCC1)C(=O)NC1CCCc2ccccc21)c1ccc(O)c(-c2ccc(Cl)c(Cl)c2)c1 (some centres unmarked) [TCMDC-140869] | 28.8% | – |
| Cc1cc(N[C@@H](Cc2ccccc2)C(=O)NCCc2ccccc2)nc(NCc2ccccc2C)n1 [TCMDC-134907] | -0.7865% | – |
| CN(C)Cc1ccc(-c2cc3c(-c4ccc(CN(C)C)cc4)ccnc3[nH]2)cc1 [TCMDC-132409] | 78.19% | – |
